Measured values as given in PubChem BioAssay (NCI).
This is part of a sample that, as a whole, favours compounds with a hit. Of some 79,000 tested, about 15% had one in any assay. Calls of active or inactive are those of the source. Cut-off read from the data, not from the text of the source: active = growth inhibition above about 70%; inactive = the rest.

Key:
[1] = NCI Yeast Anticancer Drug Screen. Data for the rad52 strain (AID 147);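 note: 0% = growth of vehicle-treated control cultures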; settings: S. cerevisiae rad52 mutant growth inhibition, hits give high values
In short: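 DNA repair-defective yeast; compound exposure; growth scored against vehicle controls.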

[2] = NCI Yeast Anticancer Drug Screen. Data for the wt1 strain (AID 149);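 note: 0% = growth of vehicle-treated wt1 cultures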; settings: S. cerevisiae wt1 strain (SPY 50644) growth inhibition, hits give high values
In short: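 Each compound is tested on wt1 yeast and the loss of growth versus vehicle gives the inhibition value.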

[3] = NCI Yeast Anticancer Drug Screen. Data for the rad50EPP+ strain (AID 151);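 note: 0% = growth of vehicle-treated control cultures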; settings: S. cerevisiae rad50 mutant strain, hits give high values
In short: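 rad50EPP+ yeast treated with test compounds. Readout: growth vs vehicle control.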

[4] = NCI Yeast Anticancer Drug Screen. Data for the mgt1 strain (AID 153); settings: S. cerevisiae mgt1 mutant growth inhibition, hits give high values
In short: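 Growth inhibition relative to vehicle controls was scored for the mgt1 yeast strain after compound exposure.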

[5] = NCI Yeast Anticancer Drug Screen. Data for the rad50 strain (AID 155);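 note: 0% = growth of vehicle-only cultures of the same strain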; settings: S. cerevisiae rad50 strain growth inhibition, hits give high values
In short: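 Vehicle-treated cultures provide the reference for the growth inhibition reported for compound-exposed, repair-deficient yeast.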

[6] = NCI Yeast Anticancer Drug Screen. Data for the mec2-1 strain (AID 157); settings: S. cerevisiae mec2-1 strain, hits give high values
In short: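 Growth inhibition is read against vehicle-treated controls after compound exposure of the mec2-1 yeast strain, which is defective in DNA damage repair or cell cycle control.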

[7] = NCI Yeast Anticancer Drug Screen. Data for the sgs1 mgt1 strain (AID 161);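 note: 0% = growth of cultures given vehicle only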; settings: S. cerevisiae sgs1 mgt1 strain, hits give high values
In short: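 Growth of a repair-deficient yeast mutant was monitored after compound treatment and expressed as inhibition relative to vehicle-treated cultures.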

[8] = NCI Yeast Anticancer Drug Screen. Data for the cln2 rad14 strain (AID 165);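 note: 0% = growth equal to vehicle treated cultures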; settings: S. cerevisiae cln2 rad14 strain, hits give high values
In short: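 Growth inhibition, relative to vehicle-treated controls, is the read-out. The test organism is a yeast strain with defined genetic alterations, cln2 rad14.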

[9] = NCI Yeast Anticancer Drug Screen. Data for the bub3 strain (AID 167); settings: S. cerevisiae bub3 mutant strain, hits give high values
In short: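 Mutant yeast screening strain plus compound; vehicle-treated cultures serve as the 0% inhibition reference.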

[10] = NCI Yeast Anticancer Drug Screen. Data for the wt2 strain (AID 169); settings: S. cerevisiae wt2 strain growth inhibition, hits give high values
In short: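 Compound exposure of yeast; growth compared with vehicle controls; inhibition reported.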

[11] = NCI Yeast Anticancer Drug Screen. Data for the mlh1 strain (AID 171);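 note: 0% = growth of vehicle-treated control cultures of the same strain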; settings: S. cerevisiae mlh1 strain growth inhibition, hits give high values
In short: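 Compounds are applied to a genetically altered yeast strain, and its growth is compared with that of vehicle-treated cultures to give percent inhibition.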

[12] = NCI Yeast Anticancer Drug Screen. Data for the sgs1 strain (AID 173);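 note: 0% = growth of vehicle-only control cultures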; settings: S. cerevisiae sgs1 mutant, hits give high values
In short: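 Compounds applied to genetically altered yeast; growth compared with vehicle-treated cultures to give % inhibition.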

[13] = NCI Yeast Anticancer Drug Screen. Data for the mlh1 rad18 strain (AID 175); settings: S. cerevisiae mlh1 rad18 strain growth inhibition, hits give high values
In short: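 Cells of a genetically altered yeast strain, deficient in DNA damage repair, were treated with compound. Their growth was then compared with that of vehicle-treated cultures to give inhibition.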

[14] = NCI Yeast Anticancer Drug Screen. Data for the rad18 strain (AID 177); settings: S. cerevisiae rad18 mutant growth inhibition, hits give high values
In short: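 Compounds are applied to a repair-deficient yeast strain, and growth is compared with that of vehicle-treated cultures to give percent inhibition.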

[15] = NCI Yeast Anticancer Drug Screen. Data for the rad14 strain (AID 159);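 note: 0% = growth of vehicle-treated control cultures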; settings: S. cerevisiae rad14 strain growth inhibition, hits give high values
In short: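 Inhibition of growth is reported for a repair-deficient yeast mutant following compound treatment, calculated relative to cultures that received vehicle.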

[16] = NCI Yeast Anticancer Drug Screen. Data for the CLN2oe strain (AID 163);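 note: 0% = growth of vehicle-only control cultures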; settings: S. cerevisiae CLN2oe strain, hits give high values
In short: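 Compound-treated yeast; growth vs vehicle ctrl = % inhibition. Genetically altered strain (cell-cycle control).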

[17] = at 5.0 µM (retest, dose inferred, filed as 0.5)
[18] = at 50.0 µM (retest, dose inferred, filed as 5.0)

Measured: growth inhibition

OC1CCCC2CCC[N-]C12.OC1CCCC2CCC[N-]C12.[O]=[V][OH] (stereo not drawn)
active: [1]; at 3.7 µM 98% | [1]; at 11.0 µM 98% | [1]; at 33.0 µM 97% | [1]; at 100.0 µM 97% | [2]; at 11.0 µM 85% | [2]; at 33.0 µM 93% | [2]; at 100.0 µM 96% | [3]; at 3.7 µM 96% | [3]; at 11.0 µM 96% | [3]; at 33.0 µM 95% | [3]; at 100.0 µM 95% | [4]; at 3.7 µM 88% | [4]; at 11.0 µM 98% | [4]; at 33.0 µM 97% | [4]; at 100.0 µM 97% | [5]; at 3.7 µM 95% | [5]; [17] 99% | [5]; at 11.0 µM 95% | [5]; at 33.0 µM 95% | [5]; [18] 97% | [5]; at 50.0 µM 86.8% | [5]; at 100.0 µM 95% | [6]; at 3.7 µM 86% | [6]; [17] 99% | [6]; at 11.0 µM 98% | [6]; at 33.0 µM 98% | [6]; at 50.0 µM 90.1% | [6]; at 100.0 µM 96% | [7]; [18] 98% | [7]; at 50.0 µM 91.5% | [8]; [18] 97% | [8]; at 50.0 µM 79.8% | [9]; at 3.7 µM 89% | [9]; [17] 99% | [9]; at 11.0 µM 98% | [9]; at 33.0 µM 98% | [9]; [18] 95% | [9]; at 50.0 µM 90.8% | [9]; at 100.0 µM 97% | [10]; at 11.0 µM 92% | [10]; at 33.0 µM 93% | [10]; at 100.0 µM 96% | [11]; at 11.0 µM 79% | [11]; at 33.0 µM 88% | [11]; at 100.0 µM 95% | [12]; at 11.0 µM 83% | [12]; at 33.0 µM 89% | [12]; at 100.0 µM 94% | [13]; [17] 99% | [13]; at 50.0 µM 86.8% | [14]; at 3.7 µM 95% | [14]; at 11.0 µM 96% | [14]; at 33.0 µM 96% | [14]; at 100.0 µM 96%
inactive: [1]; at 1.2 µM 54% | [2]; at 1.2 µM -4% | [2]; at 3.7 µM 67% | [3]; at 1.2 µM 47% | [4]; at 1.2 µM 24% | [5]; at 1.2 µM 47% | [6]; at 1.2 µM 3% | [6]; [18] 66% | [7]; [17] 19% | [8]; [17] 46% | [9]; at 1.2 µM 10% | [10]; at 1.2 µM -17% | [10]; at 3.7 µM 68% | [11]; at 1.2 µM -25% | [11]; at 3.7 µM 50% | [12]; at 1.2 µM 17% | [12]; at 3.7 µM 69% | [13]; [18] 64% | [14]; at 1.2 µM 46%

CC1=C(N2CC2)C(=O)c2ccccc2C1=O
active: [1]; at 100.0 µM 97% | [3]; at 33.0 µM 79% | [3]; at 100.0 µM 96% | [15]; at 100.0 µM 92% | [7]; [18] 72% | [12]; at 100.0 µM 96% | [14]; at 3.7 µM 72% | [14]; at 11.0 µM 91% | [14]; at 33.0 µM 96% | [14]; at 100.0 µM 98%
inactive: [1]; at 1.2 µM 1% | [1]; at 3.7 µM 11% | [1]; at 11.0 µM 22% | [1]; at 33.0 µM 69% | [2]; at 1.2 µM -5% | [2]; at 3.7 µM -6% | [2]; at 11.0 µM -6% | [2]; at 33.0 µM -2% | [2]; at 100.0 µM 41% | [3]; at 1.2 µM 5% | [3]; at 3.7 µM 16% | [3]; at 11.0 µM 48% | [4]; at 1.2 µM 0% | [4]; at 3.7 µM -49% | [4]; at 11.0 µM 2% | [4]; at 33.0 µM 13% | [4]; at 100.0 µM 36% | [6]; at 1.2 µM 4% | [6]; at 3.7 µM 3% | [6]; [17] -46% | [6]; at 11.0 µM 6% | [6]; at 33.0 µM 11% | [6]; [18] 4% | [6]; at 50.0 µM 19.8% | [6]; at 100.0 µM 49% | [15]; at 1.2 µM 2% | [15]; at 3.7 µM 3% | [15]; at 11.0 µM 14% | [15]; at 33.0 µM 32% | [7]; [17] -41% | [7]; at 50.0 µM 43% | [16]; at 1.2 µM -1% | [16]; at 3.7 µM 0% | [16]; at 11.0 µM 0% | [16]; at 33.0 µM 2% | [16]; at 100.0 µM 39% | [8]; [17] -60% | [8]; [18] 48% | [8]; at 50.0 µM -6.55% | [9]; at 1.2 µM -3% | [9]; at 3.7 µM -2% | [9]; [17] -64% | [9]; at 11.0 µM 2% | [9]; at 33.0 µM 16% | [9]; [18] 16% | [9]; at 50.0 µM -8.05% | [9]; at 100.0 µM 66% | [10]; at 1.2 µM 0% | [10]; at 3.7 µM 1% | [10]; at 11.0 µM 2% | [10]; at 33.0 µM 0% | [10]; at 100.0 µM 34% | [12]; at 1.2 µM 0% | [12]; at 3.7 µM 10% | [12]; at 11.0 µM 36% | [12]; at 33.0 µM 67% | [13]; [17] -99% | [13]; [18] 65% | [13]; at 50.0 µM 46.2% | [14]; at 1.2 µM 36%
